Test results taken from PubChem BioAssay AID504582 (Broad Institute, 2011).
The campaign covered roughly 340,000 compounds. About 2,300 (0.68%) were called active. The sample holds actives, similar compounds and a random draw of the others, so the mix is not that of the screen. Unmarked numbers belong to inactive results. No stated cut-off is given here; in the data, active means growth rescue above about 28% (passing the limit was not always enough); inconclusive means no clear call, values can overlap the other calls.

test: rescue of yeast from PfHsp40 toxicity, primary screen, S. cerevisiae, ATP luminescence (AID 504582);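 further: yeast W303a lacking pdr1 and pdr3 grown in galactose medium; growth measured after three days at 30 °C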; settings: S. cerevisiae expressing PfHsp40, growth rescue, at 12.5 µM, stronger effect = higher value

Row | SMILES | growth rescue
1 | COC(=O)Cn1cnc2scc(-c3ccc(C)c(C)c3)c2c1=O | 151% (active)
2 | CCOC(=O)c1c(NC(=O)NC(C)(C)C)sc2c1CCN(C)C2 | -1.54%
3 | COc1cc(NC(=O)CSc2ccc(-c3cccnc3)nn2)cc(OC)c1 | -0.74%
4 | COC(=O)C(C(=O)Nc1cccc(C)n1)C1CCCCCC1 (stereo not drawn) | -0.474%
5 | COCCN1C(=O)C(=O)/C(=C(/O)c2ccc(S(=O)(=O)N3CCOCC3)cc2)C1c1ccc(O)c(OC)c1 (stereo not drawn) | -0.794%
6 | COc1cccc(Oc2ccc(N)cc2)c1 | 1.74%
7 | COc1cc(NC(=O)COc2ccccc2Cl)ccc1NC(=O)C(C)C | 1.17%
8 | OC(COc1ccc(F)cc1Cl)CN1CCc2ccccc2C1 (stereo not drawn) | 0.0845%
9 | CCCC1OC23CCCCC2C(C#N)(C#N)C1(C#N)C(=N)O3 (stereo not drawn) | -1.17%
10 | COc1ccc2c(c1)CCc1c(C(=O)N3CCc4ccccc4C3)noc1-2 | 182% (active)
11 | CC(=O)Oc1ccc(C)cc1N1C(=O)c2ccc(C(=O)O)cc2C1=O | 103% (active)
12 | O=C(O)C1=C[C@H](c2cccs2)C[C@H](OCCCCO)O1 | -1.21%
13 | COc1cccc(C(O)c2nc3ccccc3n2C)c1 (stereo not drawn) | -0.645%
14 | CC[C@]12c3[nH]c4ccc(OC)cc4c3CCN1C(=O)C(CC(=O)NCc1ccco1)C[C@@H]2C(=O)N1CCN(C(=O)C2CC2)CC1 (stereo partly drawn) | -1.76%
15 | FC(F)(F)c1ccnc(Oc2ccc(C3=NCCS3)cc2)c1 | 4.54%
16 | CC/C(=N\NC(=O)c1ccccc1Cl)c1ccc(Br)s1 | -0.619%
17 | Nc1cc(N)nc(SCc2ccc(Cl)cc2)n1 | 0.722%
18 | CC(=O)Nc1ccccc1NC(=O)c1cc(C)cc(C)c1 | 51.5% (active)
19 | COc1ccc(N2C(=O)/C(=C\c3ccco3)N=C2SCC(N)=O)cc1Cl | -0.407%
20 | Cc1cccc(C)c1NC(=O)CCCSc1nnc(-c2ccco2)n1-c1ccccc1 | 0.934%

Row | SMILES | growth rescue
21 | Cc1cccnc1NC(=O)Cn1c(=O)oc2ccccc21 | 0.888%
22 | COc1cc(/C=N/O)cc(Br)c1OS(=O)(=O)c1ccc(C)cc1 | -0.295%
23 | Cc1nn(C)cc1C(=O)Nc1ccccc1Br | 0.045%
24 | COc1cc(C)c(C)cc1S(=O)(=O)N1CCCc2ccccc21 | -0.881%
25 | O=C(/C=N/O)Nc1ccccc1 | -1.81%
26 | CCCC(C(=O)n1nc(C)cc1C)C(NS(=O)(=O)c1ccc(C)cc1)c1ccccc1 (stereo not drawn) | 5.61%
27 | CCOc1ccccc1N(CC(=O)NC1CCCCC1)C(=O)CCCC(=O)Nc1ccccn1 | 0.515%
28 | Cc1cccc(OCC(O)CN2CCN(S(=O)(=O)c3ccc(C)cc3C)CC2)c1 (stereo not drawn) | 0.709%
29 | O=C(CCc1nc2sc3c(c2c(=O)[nH]1)CCCC3)NCC(=O)Nc1ccccc1Br | -1.97%
30 | CC(=O)NNc1cc(=O)c2c(=O)n(C)c(=O)n(C)c2[nH]1 | -1.81%
31 | CCCCn1nc(C(=O)Nc2cccc(C(=O)NC3CC3)c2)c2ccccc2c1=O | 1.46%
32 | O=C(Nc1ccccc1C(=O)O)c1cc(S(=O)(=O)N2CCCCC2)cs1 | 0.561%
33 | O=C(NCCC1=CCCCC1)c1ccc(-n2cncn2)cc1 | 0.575%
34 | COc1cc(/C=C2\Oc3ccc(C#Cc4ccc(O)cc4)cc3C2=O)cc(OC)c1 | -1.52%
35 | CC1=CC(C)(C)N(C(=O)CSc2nnc(-c3ccccc3)o2)c2ccc(C)cc21 | 81.1% (active)
36 | O=C1CC(=O)Nc2cc(S(=O)(=O)N3CCN(c4cccc(C(F)(F)F)c4)CC3)ccc2N1 | -1.27%
37 | Cc1c(C(=O)N2CCCC2)c(S(=O)(=O)NCC(C)c2ccccc2)c(C)n1C (stereo not drawn) | -0.332%
38 | Cc1ccc(/C=N/NC(=O)C2=NNC(c3ccccc3)(c3ccccc3)C2)c(O)c1 | -0.682%
39 | Cc1ccccc1-c1n[nH]c(=S)n1/N=C/c1ccc(-c2ccccc2Br)o1 | 0.454%
40 | O=C1C2N=NN(CC(=O)N3N=C(c4cccc5ccccc45)CC3c3ccccc3)C2C(=O)N1c1ccccc1 (stereo not drawn) | -1.21%

Row | SMILES | growth rescue
41 | O=C(Cn1c(NCCO)nc2ccccc21)c1ccc(Cl)cc1Cl | 0.311%
42 | CC[C@]1(O)C[C@@H]2CN(CCc3c([nH]c4ccccc34)[C@@](C(=O)OC)(c3cc4c(cc3OC)N(C)[C@H]3[C@@](O)(C(=O)OC)[C@H](OC(C)=O)[C@]5(CC)C=CCN6CC[C@]43[C@@H]65)C2)C1 | -2.2%
43 | O=C(NC1=CC(=O)c2ccccc2C1=O)c1ccccc1 | 300% (active)
44 | CCc1ccc(C(=O)NNC(=O)C2CCN(c3ncnc4sc(C)c(C)c34)CC2)cc1 | 4.88%
45 | CCOC(=O)C(C)Oc1cccc2c(=O)n(CC(=O)N3CCc4ccccc43)ccc12 (stereo not drawn) | 92.2% (active)
46 | COc1ccccc1OCC(=O)Nc1c2c(nn1-c1ccc(F)cc1)CS(=O)(=O)C2 | 3.47%
47 | COc1ccc(-c2nc3ccccc3c(=O)n2CCc2ccc(O)cc2)cc1 | 31.2% (active)
48 | Cc1ccccc1Nc1c([N+](=O)[O-])ccc2nonc12 | -0.179%
49 | COc1ccc(CCNC(=O)COc2ccc3c(c2)OCO3)cc1 | -0.845%
50 | C/C(Cn1nnc2ccccc21)=N\OC(=O)c1cc(F)c(F)cc1Cl | 0.415%
51 | CCCCCC(O)c1cccc(OCc2ccc3ccccc3n2)c1 (stereo not drawn) | 57.6% (active)
52 | CCCCNC(=O)CSc1nccn1Cc1ccccc1 | 0.912%
53 | CC(=O)Nc1nc(N(C)C)nc(N(C)C)n1 | 1.85%
54 | Cc1cc(C)n(CC(O)COc2ccc(C(C)(C)C)cc2)n1 (stereo not drawn) | 0.193%
55 | Cc1nc(Cl)c(C#N)c2c1CCCC2 | 0.263%
56 | O=C(NCc1ccco1)C1CCCN(S(=O)(=O)c2cnc[nH]2)C1 (stereo not drawn) | 0.411%
57 | O=c1[nH]c2cccnc2n(CCNc2ncc(C(F)(F)F)cc2Cl)c1=O | -1.76%
58 | CCOc1ccccc1Oc1cn[nH]c1-c1ccc(OC)cc1O | 125% (active)
